This note sets out measurements from PubChem BioAssay.

For orientation: AC50 means the concentration giving half of the maximal activity seen. As usually defined, the IC50 is the concentration needed to halve the response being measured. A word on the inhibition: it is the change of the read-out against control, counted positive when it falls.

A short description of assay [1]: growth inhibition of DIPG glioma cells, dose response, cell-based, SU-DIPG-XVII, MIPE5.0, CellTiter-Glo, qHTS (AID 1347060).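 As to AC50: cells exposed to compound for 48 hours before viability readout.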 The settings on record: SU-DIPG-XVII viability, CellTiter-Glo ATP luminescence. A general note: ATP-based viability assays read luminescence as a measure of living cells.
Assay [2] is described as follows: growth inhibition of DIPG glioma cells, dose response, cell-based, SU-DIPG-XIII, MIPE5.0, CellTiter-Glo, qHTS (AID 1347064; cut-off not given, nearly all actives have AC50 up to about 23 µM;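 as to AC50: cells exposed to compound for 48 hours before the viability read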). The conditions noted are these: SU-DIPG-XIII viability, CellTiter-Glo ATP luminescence.
Assay [3] is described as follows: viability loss in pontine glioma line – cell-based, SU-DIPG-XXV, MIPE5.0, CellTiter-Glo, qHTS, dose response (AID 1347065).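 Also: cells exposed to compound for 48 hours before ATP readout.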 The conditions noted are these: CellTiter-Glo ATP luminescence.
Assay [4] is described as follows: JHH-DIPG-1 glioma cell viability, MIPE5.0 library, CellTiter-Glo luminescence, qHTS (AID 1347067).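 Also: cells exposed to compound for 48 hours before readout.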 The conditions noted are these: JHH-DIPG-1 glioma viability, CellTiter-Glo ATP luminescence.
The nature of assay [5]: SU-DIPG-XXV glioma cell viability, MIPE5.0 library, qHTS (AID 1347068; cut-off not given, nearly all actives have IC50 up to about 30 µM;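 as to IC50: cells exposed to compound for 48 hours before viability readout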). For orientation: Quantitative high-throughput screening tests each substance at several concentrations.
Assay [6] in a line: sensitizers of A549 cells to miR-34 induction, primary screen, imaging, A549 dox-inducible miR-34, nuclei and caspase counts (AID 1347080;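 active = compounds whose cell count with miR-34 switched on is under 0.7 times the count with it off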). The settings on record: A549 miR-34 inducible, Hoechst nuclei count, 48 h.
Assay [7] in a line: survival rescue of mitochondrial mutant cells in low glucose, primary screen, MELAS cybrids, Rieske KO mouse fibroblasts, CellTiter-Glo (AID 1508586;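 active = mean z-score across replicates of 1.96 or higher in either the MELAS or the Rieske mutant cell line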;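 also: z relative to plate mean and SD of compound and empty wells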).
A short description of assay [8]: LFS_MB_P medulloblastoma growth inhibition, cell-based, chromothripsis tumors, cisplatin or BGB combos (AID 1671449; in the data active = inhibition above about 80%;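 also: cells exposed for 96 hours; 0% = vehicle DMSO and 100% = killing by high DMSO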). The settings on record: LFS_MB_P medulloblastoma cells.
Assay [9] can be described thus: HDN33 neuroblastoma growth inhibition, cell-based, chromothripsis tumors, cisplatin or BGB combos (AID 1671450; in the data active = inhibition above about 80%;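 also: cells exposed to compound for four days; 0% = vehicle DMSO and 100% = cell killing by high DMSO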). The conditions noted are these: HDN33 neuroblastoma cells, stronger effect = higher value.
Assay [10] in a line: ICB984 medulloblastoma cell growth inhibition, synergistic combos for chromothripsis tumors, cisplatin or BGB combos (AID 1671451; call rule not given here;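 also: cells exposed for 96 hours before readout; 0% = vehicle DMSO and 100% = killing by high DMSO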). The settings on record: ICB984 medulloblastoma cells, drug combinations, stronger effect = higher value.
Assay [11] is described as follows: LFS_MB_1R medulloblastoma cell growth inhibition, synergistic combos for chromothripsis tumors, cisplatin or BGB combos (AID 1671452; in the data active = inhibition above about 80%;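 also: cells exposed for 96 hours before readout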). The settings on record: LFS_MB_1R medulloblastoma cells, stronger effect = higher value.
The nature of assay [12]: HTB85 osteosarcoma cell growth inhibition, synergistic combos for chromothripsis tumors, BGB or cisplatin IC20 combos (AID 1671453; in the data active = inhibition above about 80%;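 also: cells exposed for 96 hours before readout; 0% = vehicle DMSO and 100% = high DMSO killing control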). The settings on record: HTB85 osteosarcoma cells, drug combinations, stronger effect = higher value.
A short description of assay [13]: CRL2098 osteosarcoma cell growth inhibition, synergistic combos for chromothripsis tumors, BGB or cisplatin IC20 combos (AID 1671454; in the data active = inhibition above about 80%;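 also: cells exposed for 96 h before readout; 0% = vehicle DMSO and 100% = killing by high DMSO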). The settings on record: CRL2098 osteosarcoma cells, drug combinations, stronger effect = higher value.
Assay [14] can be described thus: HD-MB03 medulloblastoma cell growth inhibition, synergistic combos for chromothripsis tumors, BGB or cisplatin IC20 combos (AID 1671455; in the data active = inhibition above about 83%;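 also: 0% = vehicle DMSO and 100% = high DMSO as cytotoxic control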). The conditions noted are these: HD-MB03 medulloblastoma cells, stronger effect = higher value.
Assay [15] can be described thus: UWB1.289 ovarian carcinoma cell growth inhibition, synergistic combos for chromothripsis tumors, BGB or cisplatin combos (AID 1671456; in the data active = inhibition above about 80%;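 also: cells exposed to compound for four days; 0% = vehicle DMSO and 100% = killing by high DMSO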). The settings on record: UWB1.289 ovarian carcinoma cells, stronger effect = higher value.
Assay [16] is described as follows: MDA-MB-436 breast carcinoma cell growth inhibition, synergistic combos for chromothripsis tumors, BGB or cisplatin combos (AID 1671458; call rule not given here;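 also: cells exposed for 96 hours; 0% = vehicle DMSO and 100% = killing by high DMSO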). The conditions noted are these: MDA-MB-436 breast carcinoma growth inhibition, drug combinations, stronger effect = higher value.
Assay [17] is described as follows: growth inhibition of BT084 medulloblastoma cells, cell-based, ICGC_MB145, cisplatin and BGB IC40 combos (AID 1671461; in the data active = inhibition above about 80%;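 also: cells exposed to drugs for 96 hours; 0% = vehicle DMSO and 100% = high DMSO full killing control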). The conditions noted are these: drug combinations, stronger effect = higher value.
Assay [18] can be described thus: growth inhibition of RCMB18 medulloblastoma cells, cell-based, cisplatin and BGB IC40 combos (AID 1671462; in the data active = inhibition above about 80%;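 also: cells exposed to compound for four days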). The conditions noted are these: stronger effect = higher value.
Assay [19] can be described thus: growth inhibition of CRL1545 osteosarcoma cells, cell-based, cisplatin and BGB IC20 combos (AID 1671464; in the data active = inhibition above about 80%;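 also: cells exposed to compound for 96 hours before readout; 0% = vehicle DMSO and 100% = high DMSO killing control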). The conditions noted are these: stronger effect = higher value.
The mark [20] stands for this setting: measured here: combination with BGB IC40, at 0.05 µM.
Setting [21] is: measured here: with BGB IC20 combination, at 0.5 µM.
The mark [22] stands for this setting: measured here: with cisplatin IC20 combination, at 0.5 µM.
Setting [23] is: measured here: combination with cisplatin, at 0.5 µM.

Each structure is given as a SMILES string. Results filed as inconclusive are left out. The source made the active and inactive calls. Unless noted, the limit is not given here; nearly all actives have AC50 up to about 26 µM.

With `Cc1ccc(C(=O)Nc2ccc(CN3CCN(C)CC3)c(C(F)(F)F)c2)cc1C#Cc1cnc2[nH]ncc2c1`, the AC50 in [1] is 0.0417 µM (active); in [2] it was 0.0118 µM (active); in assay [3], 0.0263 µM (active); in assay [4], 0.468 µM (active). The IC50 in assay [5] is 0.332 µM (active). Further, the fold change in assay [6] (stronger effect = lower value, cell number ratio, induced over uninduced) was 0.928 (inactive); in assay [6] (measured here: relative caspase fold change +Dox/-Dox), 0.675. Moreover, the cell count in [6] (measured here: total cells with miR-34 induction, stronger effect = lower value) was determined as 506; in [6] (measured here: total cells without miR-34 induction), 546. Moreover, the z-score in assay [7] (MELAS cybrid survival, CellTiter-Glo 48 h, stronger effect = higher value) is 0.831 (inactive); in assay [7] (Rieske KO mouse fibroblast survival, CellTiter-Glo 72 h) it was -6.34.
`C=C1[C@H](CO)[C@@H](O)C[C@@H]1n1cnc2c(=O)[nH]c(N)nc21`: the call in [1], in [2], in assay [3], in assay [4] and in [5] was inactive. Further, the inhibition in [8] (at 0.5 µM, stronger effect = higher value) was -21.8% (inactive); in assay [8] (measured here: combination with BGB IC20, at 0.005 µM), 5.29%; in assay [8] (measured here: combination with BGB IC40, at 0.005 µM), 73.1%; in [8] (setting [20]), 2.38%; in assay [8] (measured here: combination with cisplatin, at 0.5 µM, stronger effect = higher value) it was -17.3%; in assay [8] (measured here: combination with cisplatin, at 5 µM, stronger effect = higher value), -13.1%. Moreover, the inhibition in [9] (BGB combo, at 5 µM) is -36.2%; in [9] (at 0.5 µM) it was -7.93% (inactive); in assay [9] (cisplatin combo, at 5 µM) it was -16.1%; in [9] (setting [21]) it was -13.1%; in [9] (setting [22]), -0.869%; in assay [9] (single agent, at 5 µM), -23.6%. For the same compound, the inhibition was -16% in assay [10] (BGB IC20 combo, at 0.005 µM); -1.32% in assay [10] (BGB IC40 combo, at 0.005 µM); -29.5% in assay [10] (BGB IC40 combo, at 0.05 µM); -11.2% (inactive) in [10] (at 0.5 µM); -36.2% in assay [10] (cisplatin combo, at 0.05 µM); -7.79% in [10] (cisplatin combo, at 0.5 µM). For the same compound, the inhibition is -2.87% in [10] (cisplatin combo, at 5 µM); -12.5% in assay [10] (measured here: 5 uM single agent, at 5 µM); -2.98% (inactive) in assay [11] (at 0.5 µM); -6.72% in [11] (setting [20]); -9.39% in [11] (setting [23]); 13.9% in [11] (measured here: combination with cisplatin, at 5 µM). Besides, the inhibition is -14.3% (inactive) in assay [12] (at 0.5 µM); -14.3% in assay [12] (measured here: with BGB IC20, at 0.5 µM); -13% in [12] (measured here: with BGB IC20, at 5 µM); -20.6% in assay [12] (measured here: with cisplatin IC20, at 0.5 µM); -13.2% in assay [12] (measured here: with cisplatin IC20, at 5 µM); -13% in assay [12] (single agent, at 5 µM). In addition, the inhibition was -23% (inactive) in assay [13] (at 0.5 µM); -65.5% in assay [13] (measured here: combination with BGB at IC20, at 0.5 µM); -29.3% in [13] (measured here: combination with cisplatin at IC20, at 0.5 µM); 0.83% (inactive) in assay [14] (at 0.5 µM); -0.76% in assay [14] (measured here: combo with BGB at IC20, at 0.5 µM); -1.27% in assay [14] (measured here: combo with cisplatin at IC20, at 0.5 µM). The inhibition is -8.13% (inactive) in assay [15] (at 0.5 µM); 1.38% in [15] (measured here: inhibition with BGB combination, at 0.05 µM); -3.75% in assay [15] (measured here: inhibition with cisplatin combination, at 0.05 µM); -0.47% (inactive) in assay [16] (at 0.5 µM); -0.92% in assay [16] (measured here: BGB combination, at 0.5 µM); -0.668% in assay [16] (measured here: BGB combination, at 5 µM). The inhibition was 0.06% in assay [16] (measured here: cisplatin combination, at 0.5 µM); -10.2% in [16] (measured here: cisplatin combination, at 5 µM); 4.2% (inactive) in assay [17] (at 0.5 µM); 2.02% in assay [17] (cisplatin combination, at 0.5 µM); -20% in [17] (cisplatin combination, at 5 µM); -15.2% in assay [17] (measured here: BGB IC40 combination 0.05 uM, at 0.05 µM). For the same compound, the inhibition was 6.8% in assay [17] (single agent, at 5 µM); -7.97% (inactive) in assay [18] (at 0.5 µM); 3.9% in assay [18] (cisplatin combo, at 5 µM); -6.21% in [18] (measured here: BGB IC40 combination, at 0.05 µM); -17.4% in assay [18] (setting [23]); -2.06% in [18] (single agent, at 5 µM). In addition, the inhibition in [19] (at 0.5 µM) was -6.46% (inactive); in assay [19] (setting [21]), -39.9%; in assay [19] (setting [22]) it was 8.8%; in [19] (single agent, at 0.05 µM), 4.9%; in assay [19] (single agent, at 5 µM) it was -41.7%.
`CC(=O)N1CCC(Nc2cc(C(=O)NC[C@H](O)CN3CCc4ccccc4C3)ncn2)CC1`: the compound was called inactive in assay [1], in assay [2], in [3] and in [5].
In the case of `COc1ccc([C@@H](O)[C@@H](C)Oc2ccc([C@H]3O[C@H](c4ccc(O[C@H](C)[C@H](O)c5ccc(OC)c(OC)c5)c(OC)c4)[C@H](C)[C@H]3C)cc2OC)cc1OC`, the AC50 in assay [1] is 20.9 µM (active); in assay [2], 5.9 µM (active); in [3], 10.5 µM (active). In addition, in assay [5], the IC50 was 11.8 µM (active).
For `Cc1ccc(-n2nc(C(C)(C)C)cc2NC(=O)NCc2cc(F)ccc2Oc2ccc3c(cnn3CCO)c2)cc1` the same measures were 10.5 µM (active), 6.61 µM (active), 5.25 µM (active) and 18.6 µM (active).
Regarding `COc1cc([C@@H](CC(=O)O)c2ccc(C)c(CN3C[C@@H](C)Oc4ccccc4S3(=O)=O)c2)cc2nnn(C)c12`, the result in [1], in [2], in assay [3] and in assay [5] was inactive.
Turning to `OC[C@H]1O[C@@H](S[C@@H]2O[C@H](CO)[C@H](O)[C@H](n3cc(-c4cccc(F)c4)nn3)[C@H]2O)[C@H](O)[C@@H](n2cc(-c3cccc(F)c3)nn2)[C@H]1O`, the result in assay [1], in [2], in [3] and in assay [5] was inactive.
